# PubChem BioAssay AID1159580 (chemical genetic matrix, 2015)
# Out of some 5,500 compounds screened, about 2,000 (36%) were called active. About 18% were inconclusive and are not listed. Some of the results follow. A number with no mark means an inactive call. Cut-off read from the data, not from the text of the source: active = normalized growth mostly below about 0.91 (no sharp cut-off); inconclusive = no clear call, values can overlap the other calls; inactive = mostly above about 0.92.
# Assay: chemical genetic growth profiling, strain panel (AID 1159580);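 note: tested at 20 µM; growth read once vehicle control cultures reached saturation at 30 °C; 1 = growth at the plate median or of vehicle wells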
# Details: S. cerevisiae deletion strains, growth OD
# [1] = locus YAL040C, strain CLN3, stronger effect = lower value
# [2] = locus YCL061C, strain MRC1 (second series), stronger effect = lower value
# [3] = locus YDR150W, strain NUM1, stronger effect = lower value
# [4] = locus YDR363W, strain ESC2, stronger effect = lower value
# [5] = locus YER002W, strain NOP16, stronger effect = lower value
# [6] = locus YGR078C, strain PAC10, stronger effect = lower value
# [7] = locus YNL175C, strain NOP13, stronger effect = lower value
# [8] = locus YNL197C, strain WHI3, stronger effect = lower value
# [9] = locus YNL224C, strain SQS1, stronger effect = lower value
# [10] = locus YOR083W, strain WHI5 (second series), stronger effect = lower value
# [11] = locus YGR229C, strain SMI1, stronger effect = lower value
# [12] = locus YJR075W, strain HOC1, stronger effect = lower value
# [13] = locus YPL241C, strain CIN2, stronger effect = lower value
# [14] = locus YNL153C, strain GIM3, stronger effect = lower value
# [15] = locus YBL105C, strain PKC1, stronger effect = lower value
# [16] = locus YBR135W, strain CKS1, stronger effect = lower value
# [17] = locus YBR136W, strain MEC1, stronger effect = lower value
# [18] = locus YBR160W, strain CDC28, stronger effect = lower value
# [19] = locus YDL017W, strain CDC7, stronger effect = lower value
# [20] = locus YDL028C, strain MPS1, stronger effect = lower value
# [21] = locus YDL108W, strain KIN28, stronger effect = lower value
# [22] = locus YDL214C, strain PRR2, stronger effect = lower value
# [23] = locus YDR052C, strain DBF4, stronger effect = lower value
# [24] = locus YDR226W, strain ADK1, stronger effect = lower value
# [25] = locus YDR477W, strain SNF1, stronger effect = lower value
# [26] = locus YER123W, strain YCK3, stronger effect = lower value
# [27] = locus YER133W, strain GLC7, stronger effect = lower value
# [28] = locus YFR003C, strain YPI1, stronger effect = lower value
# [29] = locus YFR019W, strain FAB1, stronger effect = lower value
# [30] = locus YFR028C, strain CDC14, stronger effect = lower value
# [31] = locus YGR040W, strain KSS1, stronger effect = lower value
# [32] = locus YGR052W, strain FMP48, stronger effect = lower value
# [33] = locus YGR092W, strain DBF2, stronger effect = lower value
# [34] = locus YHR030C, strain SLT2, stronger effect = lower value
# [35] = locus YHR079C, strain IRE1, stronger effect = lower value
# [36] = locus YHR082C, strain KSP1, stronger effect = lower value
# [37] = locus YHR205W, strain SCH9, stronger effect = lower value
# [38] = locus YIL147C, strain SLN1, stronger effect = lower value
# [39] = locus YJL095W, strain BCK1, stronger effect = lower value
# [40] = locus YJL128C, strain PBS2, stronger effect = lower value
# [41] = locus YJL157C, strain FAR1, stronger effect = lower value
# [42] = locus YJR016C, strain ILV3, stronger effect = lower value
# [43] = locus YJR066W, strain TOR1 (second series), stronger effect = lower value
# [44] = locus YJR066W, strain TOR1, stronger effect = lower value
# [45] = locus YKL048C, strain ELM1, stronger effect = lower value
# [46] = locus YKL067W, strain YNK1, stronger effect = lower value
# [47] = locus YKL101W, strain HSL1, stronger effect = lower value
# [48] = locus YKL203C, strain TOR2, stronger effect = lower value
# [49] = locus YLR113W, strain HOG1, stronger effect = lower value
# [50] = locus YLR133W, strain CKI1, stronger effect = lower value
# [51] = locus YLR403W, strain SFP1, stronger effect = lower value
# [52] = locus YML070W, strain DAK1, stronger effect = lower value
# [53] = locus YMR205C, strain PFK2 (second series), stronger effect = lower value
# [54] = locus YNL006W, strain LST8, stronger effect = lower value
# [55] = locus YNL020C, strain ARK1, stronger effect = lower value
# [56] = locus YNL183C, strain NPR1, stronger effect = lower value
# [57] = locus YNL207W, strain RIO2, stronger effect = lower value
# [58] = locus YNL307C, strain MCK1 (second series), stronger effect = lower value
# [59] = locus YOL136C, strain PFK27, stronger effect = lower value
# [60] = locus YOR061W, strain CKA2, stronger effect = lower value
# [61] = locus YOR119C, strain RIO1, stronger effect = lower value
# [62] = locus YOR231W, strain MKK1, stronger effect = lower value
# [63] = locus YPL031C, strain PHO85, stronger effect = lower value
# [64] = locus YPL153C, strain RAD53, stronger effect = lower value
# [65] = locus YPL204W, strain HRR25, stronger effect = lower value
# [66] = locus YPL209C, strain IPL1, stronger effect = lower value
# [67] = locus YPL256C, strain CLN2, stronger effect = lower value
# [68] = locus YPR106W, strain ISR1, stronger effect = lower value
# [69] = locus YPR111W, strain DBF20, stronger effect = lower value
# [70] = strain NNK1, stronger effect = lower value
smiles,measurement,setting,value
Ic1ccc(N2CCN(Cc3c[nH]c4ncccc34)CC2)cc1,normalized growth,[1],1
same,normalized growth,[2],0.919 (active)
same,normalized growth,[3],0.914 (active)
same,normalized growth,[4],0.956
same,normalized growth,[5],1.06
same,normalized growth,[6],0.851 (active)
same,normalized growth,"locus YMR307W, strain GAS1, stronger effect = lower value",1.01
same,normalized growth,[7],1.01
same,normalized growth,[8],1.01
same,normalized growth,[9],1.06
same,normalized growth,[10],0.809 (active)
Clc1ccc(N2CCN(Cc3c[nH]c4ncccc34)CC2)cc1,normalized growth,[1],1.08
same,normalized growth,[2],0.969
same,normalized growth,[3],0.965
same,normalized growth,[4],0.907
same,normalized growth,[5],0.968
same,normalized growth,[6],0.975
same,normalized growth,[11],0.748 (active)
same,normalized growth,[12],0.929
same,normalized growth,[7],0.969
same,normalized growth,[8],0.974
same,normalized growth,[9],0.987
same,normalized growth,[10],0.925
same,normalized growth,"locus YPL055C, strain LGE1, stronger effect = lower value",0.92
same,normalized growth,[13],0.992
OC1(c2ccc(Cl)cc2)CCN(Cc2c[nH]c3ccccc23)CC1,normalized growth,"locus YAL013W, strain DEP1, stronger effect = lower value",1.01
same,normalized growth,[1],1
same,normalized growth,[2],0.999
same,normalized growth,[4],0.974
same,normalized growth,[5],1.03
same,normalized growth,[6],1.02
same,normalized growth,[11],0.979
same,normalized growth,[12],1.01
same,normalized growth,[14],1
same,normalized growth,[7],1.02
same,normalized growth,[8],1.02
same,normalized growth,[9],1.03
same,normalized growth,"locus YNL322C, strain KRE1, stronger effect = lower value",0.993
same,normalized growth,[10],1.01
COCc1nc2c([nH]1)c(=O)n(C)c(=O)n2CC(C)C,normalized growth,[1],0.991
same,normalized growth,[2],1
same,normalized growth,[3],1
same,normalized growth,[4],0.997
same,normalized growth,[5],1.02
same,normalized growth,[6],1.01
same,normalized growth,[11],0.993
same,normalized growth,[12],0.994
same,normalized growth,[14],1.01
same,normalized growth,[7],0.999
same,normalized growth,[8],1.01
same,normalized growth,[9],1
same,normalized growth,[10],1.01
same,normalized growth,[13],1.01
Cc1ccc(Sc2c(Sc3ccc(C)cc3)c(=O)c2=O)cc1,normalized growth,"locus YAR019C, strain CDC15, stronger effect = lower value",0.898
same,normalized growth,[15],0.982
same,normalized growth,[16],0.961
same,normalized growth,[17],0.968
same,normalized growth,[18],0.958
same,normalized growth,[19],0.971
same,normalized growth,[20],0.961
same,normalized growth,"locus YDL101C, strain DUN1, stronger effect = lower value",0.915
same,normalized growth,[21],0.964
same,normalized growth,"locus YDL132W, strain cdc53, stronger effect = lower value",0.936
same,normalized growth,[22],0.184 (active)
same,normalized growth,[23],0.974
same,normalized growth,[24],0.968
same,normalized growth,[25],0.226 (active)
same,normalized growth,[26],0.14 (active)
same,normalized growth,[27],0.237 (active)
same,normalized growth,"locus YFL009W, strain cdc4, stronger effect = lower value",0.946
same,normalized growth,[28],0.969
same,normalized growth,[29],0.128 (active)
same,normalized growth,[30],0.958
same,normalized growth,[31],0.285 (active)
same,normalized growth,[32],0.228 (active)
same,normalized growth,[33],0.427 (active)
same,normalized growth,[34],0.132 (active)
same,normalized growth,[35],0.171 (active)
same,normalized growth,[36],0.155 (active)
same,normalized growth,[37],0.0561 (active)
same,normalized growth,[38],0.964
same,normalized growth,[39],0.172 (active)
same,normalized growth,[40],0.949
same,normalized growth,[41],0.168 (active)
same,normalized growth,[42],0.976
same,normalized growth,[43],0.135 (active)
same,normalized growth,[44],0.129 (active)
same,normalized growth,[45],0.599 (active)
same,normalized growth,[46],0.287 (active)
same,normalized growth,[47],0.447 (active)
same,normalized growth,"locus YKL193C, strain SDS22, stronger effect = lower value",0.948
same,normalized growth,[48],0.551 (active)
same,normalized growth,[49],0.186 (active)
same,normalized growth,[50],0.267 (active)
same,normalized growth,[51],0.161 (active)
same,normalized growth,[52],0.135 (active)
same,normalized growth,"locus YMR001C, strain CDC5, stronger effect = lower value",0.952
same,normalized growth,[53],0.486 (active)
same,normalized growth,"locus YMR277W, strain FCP1, stronger effect = lower value",0.882
same,normalized growth,[54],0.949
same,normalized growth,[55],0.319 (active)
same,normalized growth,"locus YNL161W, strain CBK1, stronger effect = lower value",0.966
same,normalized growth,[56],0.173 (active)
same,normalized growth,[57],0.973
same,normalized growth,[58],0.267 (active)
same,normalized growth,[59],0.118 (active)
same,normalized growth,[60],0.427 (active)
same,normalized growth,[61],0.636 (active)
same,normalized growth,[62],0.224 (active)
same,normalized growth,"locus YOR329C, strain SCD5, stronger effect = lower value",0.978
same,normalized growth,[63],0.144 (active)
same,normalized growth,[64],0.178 (active)
same,normalized growth,[65],0.197 (active)
same,normalized growth,[66],0.965
same,normalized growth,[67],0.172 (active)
same,normalized growth,"locus YPR025C, strain CCL1, stronger effect = lower value",0.957
same,normalized growth,[68],0.967
same,normalized growth,[69],0.952
same,normalized growth,[70],0.963
same,normalized growth,"strain TSCII, stronger effect = lower value",0.914
O=c1c(Sc2ccc(Cl)cc2)c(Sc2ccc(Cl)cc2)c1=O,normalized growth,[15],0.984
same,normalized growth,[16],0.961
same,normalized growth,[17],0.978
same,normalized growth,[18],0.973
same,normalized growth,[19],0.985
same,normalized growth,[20],0.973
same,normalized growth,[21],0.967
same,normalized growth,[22],0.104 (active)
same,normalized growth,[23],0.977
same,normalized growth,[24],0.971
same,normalized growth,[25],0.136 (active)
same,normalized growth,[26],0.0987 (active)
same,normalized growth,[27],0.108 (active)
same,normalized growth,[28],0.979
same,normalized growth,[29],0.091 (active)
same,normalized growth,[30],0.968
same,normalized growth,[31],0.158 (active)
same,normalized growth,[32],0.135 (active)
same,normalized growth,[33],0.386 (active)
same,normalized growth,[34],0.128 (active)
same,normalized growth,[35],0.113 (active)
same,normalized growth,[36],0.128 (active)
same,normalized growth,[37],0.121 (active)
same,normalized growth,[38],0.971
same,normalized growth,[39],0.128 (active)
same,normalized growth,[40],0.971
same,normalized growth,[41],0.0972 (active)
same,normalized growth,[42],0.974
same,normalized growth,[43],0.0937 (active)
same,normalized growth,[44],0.124 (active)
same,normalized growth,[45],0.6 (active)
same,normalized growth,[46],0.115 (active)
same,normalized growth,[47],0.39 (active)
same,normalized growth,[48],0.432 (active)
same,normalized growth,[49],0.175 (active)
same,normalized growth,[50],0.147 (active)
same,normalized growth,[51],0.154 (active)
same,normalized growth,[52],0.0995 (active)
same,normalized growth,[53],0.241 (active)
same,normalized growth,[54],0.45 (active)
same,normalized growth,[55],0.196 (active)
same,normalized growth,[56],0.114 (active)
same,normalized growth,[57],0.973
same,normalized growth,[58],0.261 (active)
same,normalized growth,[59],0.0906 (active)
same,normalized growth,[60],0.266 (active)
same,normalized growth,[61],0.485 (active)
same,normalized growth,[62],0.142 (active)
same,normalized growth,[63],0.103 (active)
same,normalized growth,[64],0.104 (active)
same,normalized growth,[65],0.109 (active)
same,normalized growth,[66],0.985
same,normalized growth,[67],0.154 (active)
same,normalized growth,[68],0.978
same,normalized growth,[69],0.962
same,normalized growth,[70],0.98
